This is an account of results in PubChem BioAssay (EPA / NIEHS).

Active and inactive are the calls of the source. How the source made its calls: active means hit-call score of the fitted dose curve at least 0.9, where 1 is the maximum; inactive means score below 0.9.

In this assay the target is Signal transducer and activator of transcription 3 (Homo sapiens) (UniProt P40763). Put plainly: ATG_STAT3_CIS: Attagene CIS-FACTORIAL HepG2 Assay for human Signal Transducer and Activator of Transcription 3 (STAT3) (AID 2282963). The note with it: HepG2, Attagene cis-factorial STAT3 reporter transcription; actives raise or lower the signal. Here is the method: ATG_CIS is a cell-based, multiplexed-readout assay that uses HepG2, a human liver cell line, with measurements taken at 24 hours after chemical dosing in a 24-well plate.ATG_STAT3_CIS is one of 52 assay component(s) measured or calculated from the ATG_CIS assay. It is designed to make measurements of mRNA induction, a form of inducible reporter, as detected with fluorescence intensity signals by Reverse transcription polymerase chain reaction (RT-PCR) and Capillary electrophoresis technology.Data from the assay component ATG_STAT3_CIS was analyzed into 1 assay endpoint. This assay endpoint, ATG_STAT3_CIS, was analyzed with bidirectional fitting relative to DMSO as the negative control and baseline of activity. Using a type of inducible reporter, measures of mRNA for gain or loss-of-signal activity can be used to understand the reporter gene at the transcription factor-level as they relate to the gene STAT3. Furthermore, this assay endpoint can be referred to as a primary readout, because this assay has produced multiple assay endpoints where this one serves a reporter gene function. To generalize the intended target to other relatable targets, this assay endpoint is annotated to the dna binding intended target family, where the subfamily is stat protein.
Sequence of Signal transducer and activator of transcription 3 (Homo sapiens) (P40763 whole entry, looked up): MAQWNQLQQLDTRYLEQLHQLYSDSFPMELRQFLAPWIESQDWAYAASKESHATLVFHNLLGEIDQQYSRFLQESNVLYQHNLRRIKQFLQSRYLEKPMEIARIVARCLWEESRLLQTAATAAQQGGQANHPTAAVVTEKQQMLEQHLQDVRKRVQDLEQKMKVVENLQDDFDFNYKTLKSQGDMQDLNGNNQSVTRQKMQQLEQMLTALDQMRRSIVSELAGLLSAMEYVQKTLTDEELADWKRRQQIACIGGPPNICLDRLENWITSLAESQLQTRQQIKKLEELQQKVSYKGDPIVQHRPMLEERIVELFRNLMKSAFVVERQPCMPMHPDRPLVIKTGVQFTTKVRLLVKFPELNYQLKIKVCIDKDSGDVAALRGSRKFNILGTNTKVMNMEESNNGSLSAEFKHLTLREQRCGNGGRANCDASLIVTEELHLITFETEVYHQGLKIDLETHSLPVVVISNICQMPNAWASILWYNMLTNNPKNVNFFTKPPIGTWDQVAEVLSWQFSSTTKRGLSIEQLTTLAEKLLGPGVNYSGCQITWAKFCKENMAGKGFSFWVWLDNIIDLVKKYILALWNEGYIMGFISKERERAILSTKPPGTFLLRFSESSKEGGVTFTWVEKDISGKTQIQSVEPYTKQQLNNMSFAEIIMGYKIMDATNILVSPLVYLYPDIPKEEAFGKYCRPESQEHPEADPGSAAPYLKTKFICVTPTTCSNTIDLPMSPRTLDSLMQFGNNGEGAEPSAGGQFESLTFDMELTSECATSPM
Human liver HepG2 cells are transiently transfected with multiple reporter transcription units (MRTUs) in 6-well plates using FuGene 6 reagent (Roche; 3 ml FuGene/1 mg DNA). The MRTU constructs are regulated by a cis-regulating element (promoter). […] A major difference between the CIS and TRANS system is that in CIS activities of endogenous TFs are measured, whereas the TRANS assay evaluates changes in activities of exogenous, chimeric NR-Gal4 proteins. […] At the end of 24 hour incubation, total RNA was isolated using TriZol reagent (Invitrogen). The isolated RNA is then reverse-transcribed using oligo(dT) primer and Mo-MLV reverse transcriptase (Invitrogen) with DNAse I (Ambion) treatment for 30 min. The one-tenth of the produced cDNA was amplified by PCR using Taq DNA polymerase (Invitrogen) and two reporter sequence-specific primers. The PCR products were fluorescently labeled by primer extension with 6-arboxyfluorescein (6-FAM) 5'-labeled reporter sequence-specific primer (2 min at 95 C, 20 s at 68 C and 10 min at 72 C) and these products were digested with 5U of HpaI (New England Biolabs) for 2h at 37 C. The fragments were purified using Qiaquick PCR columns (Qiagen), analyzed on an ABI 3130xL genetic analyzer (Applied Biosystems) with peak positions identified by using a set of X-rhodamine (ROX)-labeled MapMarker1000 molecular weight standards (BioVentures). The raw capillary electrophoresis data was processed using Attagraph software (Attagene).
As for `CC(=O)OC1CCCCC1`, the result was inactive.
With `O=S(=O)(O)c1ccc(N=Nc2c(O)ccc3ccccc23)cc1` the entry was “inactive”; with `CCCCCCCCCCCC(=O)N(C)CC(=O)O`, “inactive”.
For the compound `COC(=O)c1ccc(C(=O)OC)c(C(=O)OC)c1`, the call was inactive.
Regarding `CCCCCCCCCCCCCC(=O)OC(C)C`, the result was inactive.
The same measure for `CCCCOCCOC(=O)COc1ccc(Cl)cc1Cl`: “inactive”; for `O=C(O)c1cc(O)c2ccccc2c1O`: “inactive”.
With `COC(Cc1ccccc1)OC` the entry was “inactive”.
Take `C=Cc1cccc(C)c1`: the call was inactive.
The same measure for `CCCCOC(=O)C(C)CC` (stereo not given): “inactive”; for `CCC(C)C(=O)OC` (stereo not given): “inactive”.
With `CCCCC/C=C\C/C=C\CCCCCCCC(=O)O` the entry was “inactive”; with `Cc1c(O)cccc1O`, “inactive”; with `CC(C)CCOCc1ccccc1`, “inactive”.
The same measure for `CCCCCCO`: “inactive”.
For the compound `CC(c1cc(C(C)(C)C)cc(C(C)(C)C)c1O)c1cc(C(C)(C)C)cc(C(C)(C)C)c1O`, the compound was called inactive.
`Nc1ccc(C(=O)O)cc1`: the compound was called inactive.
`C1CCSC1`: the call was inactive.
`C=CC(=O)NCOCCCC`: the compound was classed as inactive.
With `COC(=O)CC(C)CCC=C(C)C` (stereo not given) the entry was “inactive”.
As to `CC1OC(=O)C(C)OC1=O` (stereo not given), the compound was classed as inactive.
With `CCCCNS(=O)(=O)c1ccccc1` the entry was “inactive”.
Take `C=CC(=O)OCC(C)OCC(C)OCC(C)OC(=O)C=C` (stereo not given): the result was inactive.
With `CCCc1ccc(O)c(OC)c1` the entry was “inactive”; with `C=CCCCCCCCCOC(C)=O`, “inactive”; with `CC/C=C\CCOC(=O)c1ccccc1O`, “inactive”.
With `C=CCCCCCCCCO` the entry was “inactive”; with `c1ccc2cnccc2c1`, “inactive”.
With `CC1=CP(=O)(c2ccccc2)CC1` (stereo not given) the entry was “inactive”; with `CCCCCCCO`, “inactive”.
Turning to `Nc1nc(N)nc(-c2ccccc2)n1`, the result was inactive.
The same measure for `CCCCOCC(C)O` (stereo not given): “inactive”; for `CCCCCCCC(=O)OCC(COC(=O)CCCCCCC)OC(=O)CCCCCCC`: “inactive”.
Turning to `C/C=C/C=C/CCCCCCCO`, the compound was called inactive.
In the case of `C=C(C)C1CC=C(C)C(OC(C)=O)C1` (stereo not given), the compound was classed as inactive.
On to `CCCCC(=O)O`, for which the compound was called inactive.
As for `CCOC(=O)/C=C\C(=O)OCC`, the compound was called inactive.
The same measure for `CC(=O)OCC=C(C)C`: “inactive”.
For `Cc1ccc(C)c(OCCCC(C)(C)C(=O)O)c1`, the call was inactive.
The same measure for `CCCCCOC(=O)CCCCC`: “inactive”.
